Laboratory results reported in PubChem BioAssay (EPA / NIEHS).
Calls of active or inactive are those of the source. The calls were made as follows: active = hit-call score of the fitted dose curve at least 0.9, where 1 is the maximum; inactive = score below 0.9.

Assay: Tanguay_ZF_120hpf_MUSC: Oregon State University Tanguay Lab 120 Hour Post-fertilization zebrafish Assay for Muscle Malformation (AID 2284401)
Method in brief: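 Scored as a binary brightfield endpoint at 120 hpf, fitted versus DMSO. Single dechorionated wild-type (Tropical 5D) zebrafish embryos per well, statically exposed at 28C from 6 hpf onward with final DMSO 0.64%.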

FC(F)(F)C(F)(F)C(F)(F)C(F)(F)C(F)(F)C(F)(F)C(F)(F)CCI
outcome: inactive
